# Reference: PubChem BioAssay AID1850 (Southern Research Specialized Biocontainment Screening …, 2009)
# Several values for one entry are separate records, joined by “and”; a condition that tells them apart may be missing. Equal entries are not always repeated. About 1,000 (0.32%) of roughly 310,000 compounds were called active. The rule behind the calls is not given here. A selection follows. Entries with a potency or affinity are not part of this list.
# Assay: PhoP regulon inhibitors, Salmonella typhi PhoP promoter GFP reporter, confirmatory (AID 1850);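 note: 0% = induced wells with vehicle and 100% = uninduced wells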
# Conditions: fluorescence, 4 h, at 50 µM, active compounds read high
row,Compound,inhibition
1,Cc1onc(-c2ccccc2Cl)c1C(=O)Nc1ccccc1C(N)=O,7.75% (inactive)
2,O=C(Nc1nnc(-c2ccc(F)cc2)s1)c1ccco1,2.98% (inactive)
3,O=C(O)/C(=C\c1cccs1)c1ccc(F)cc1,-11.8% (inactive)
4,CNC(=O)C1C2C=CC3(O2)C1C(=O)N(CCOC)C3C(=O)NCc1ccc(OC)cc1 (configuration not stated),16.8% (inactive)
5,CC1CCCCC1NC(=O)CN(C)S(=O)(=O)c1cccc2cccnc12 (configuration not stated),10.4% (inactive)
6,CC(=O)c1c(C(C)=O)c(C)n(-c2ccc(N)c(C)c2)c1C,-3.65% (inactive)
7,Cc1ccc(C)c(/C=C/C(=O)c2ccccc(=O)c2O)c1,-3.4% (inactive)
8,Cc1ccc(/C=C/C(=O)c2ccccc(=O)c2O)c(C)c1,-6.97% (inactive)
9,CCC(C)NC(=O)CSc1nc2ccc(N3CCOCC3)cc2c(=O)n1CCc1ccccc1 (configuration not stated),-0.99% (inactive)
10,Cc1cc(C(=O)N/N=C/c2c(C)n(C)c3ccccc23)n[nH]1,-9.94% (inactive)
11,O=C(O)[C@@H]1CC(O)CN1C(=O)CCc1c[nH]c2ccccc12 (some centres not stated),6.6% (inactive)
12,CN(C)CC/C=C1/c2cc(F)ccc2CSc2ccc(F)cc21,-7.52% (inactive)
13,CN(C)CC/C=C1/c2ccc(F)cc2Sc2ccc(Cl)cc21,-10.8% (inactive)
14,CN(C)CC/C=C1\c2cc(F)ccc2CSc2ccccc21,1.61% (inactive)
15,CN(C)CC/C=C1\c2cc(Cl)ccc2Sc2cc(F)c(F)cc21,10.9% (inactive)
16,CN(C)CC/C=C1/c2ccccc2Sc2c(O)cc(Cl)cc21,14.1% (inactive)
17,COc1cc(Cl)cc2c1Sc1ccccc1/C2=C/CCN(C)C,-4.02% (inactive)
18,COc1cc2c(cc1Cl)/C(=C\CCN(C)C)c1ccccc1S2,2.09% (inactive)
19,CN(C)CC/C=C1/c2ccccc2Sc2ccc(Cl)cc21,21% (inactive)
20,Cc1cccc(OCCCC(=O)Nc2ccc(S(N)(=O)=O)cc2)c1,-6.31% (inactive)
21,CCCCCCSc1ccc(-c2nc3ccccn3c2NCCCC)cc1,-1.64% (inactive)

row,Compound,inhibition
1,CC(C)CC(=O)c1c[nH]c(C(=O)NCCCN2CCOCC2)c1,0.393% (inactive)
2,CCc1nnc(NC(=O)C=C(C)C)s1,-12.1% (inactive)
3,O=C(CSc1nccn1-c1ccccc1)NCc1ccc(F)cc1,5.7% (inactive)
4,Cc1cc(C)cc(NC(=O)N2CCC(NC(=O)c3ccco3)CC2)c1,-4.45% (inactive)
5,COc1cc(C2(O)CCCCC2C)cc(OC)c1OC (configuration not stated),0.64% (inactive)
6,CC(C)C(C(=O)NCc1ccco1)N(Cc1ccco1)C(=O)CNS(=O)(=O)c1ccc(F)cc1 (configuration not stated),-1.96% (inactive)
7,COc1ccc(Cl)cc1NC(=S)NCc1cccs1,-1.43% (inactive)
8,Cc1ccc(NC(=O)c2cc(NC(=O)C3CC=CCC3C(=O)O)ccc2N2CCOCC2)cc1 (configuration not stated),-15.3% (inactive)
9,C/C(=N\NC(=O)c1ccc(F)cc1)c1ccc(NC(=O)Cc2ccccc2)cc1,-10.7% (inactive)
10,COc1ccccc1Nc1nc(NCC2CCCO2)c2ccccc2n1 (configuration not stated),29.6% (inactive)
11,COc1ccc(S(=O)(=O)Nc2nc3ccccc3nc2NCC2CCCO2)cc1 (configuration not stated),-1.23% (inactive)
12,Oc1ccccc1Nc1nc(NCC2CCCO2)c2ccccc2n1 (configuration not stated),19.4% (inactive)
13,COc1ccc(-c2cc(C(=O)NCC3CCCO3)c3ccccc3n2)c(OC)c1 (configuration not stated),-4% (inactive)
14,Oc1ccccc1-c1nc(NCC2CCCO2)c2ccccc2n1 (configuration not stated),-0.56% (inactive)
15,c1ccc2c(NCC3CCCO3)nc(N3CCOCC3)nc2c1 (configuration not stated),0.7% (inactive)
16,COc1cccc(-c2nc(NCC3CCCO3)c3ccccc3n2)c1O (configuration not stated),0.02% (inactive)
17,Oc1ccc(Cl)cc1Nc1nc(NCC2CCCO2)c2ccccc2n1 (configuration not stated),3.79% (inactive)
18,O=C1CN=C(c2ccc[nH]2)c2cc(Cl)ccc2N1,-4.67% (inactive)
19,COC(=O)C1SCC2C(=O)N(Cc3cccc(C)c3)CC(=O)N21 (configuration not stated),0.26% (inactive)
20,CN1C(=S)SC(C)(C)C1(C)NO (configuration not stated),-6.1% (inactive)
21,O=C(CSc1nccn1Cc1ccccc1)Nc1ccccc1,-2.04% (inactive)

row,Compound,inhibition
1,CN(C)N1C(N)=C(C#N)C(c2ccc3c(c2)OCO3)C2=C1CC(C)(C)CC2=O (configuration not stated),-10.5% (inactive)
2,CC(C)Oc1ccc(-c2nc(NCC3CCCO3)c3ccccc3n2)cc1 (configuration not stated),-13.6% (inactive)
3,c1ccc(-c2nc(NCC3CCCO3)c3ccccc3n2)nc1 (configuration not stated),2.1% (inactive)
4,O=C(CN1CCN(c2ccc([N+](=O)[O-])cc2Cl)CC1)N1CCOCC1,2.81% (inactive)
5,CC[N+](C)(C)CCN(Cc1ccc(Cl)cc1)c1ccccn1,1.18% (inactive)
6,COc1ccc(CN(CCN(C)C)c2ccccn2)cc1,-13% (inactive) and 6.04% (inactive)
7,CCC(=O)N1CCc2cc(S(=O)(=O)NC(Cc3ccccc3)C(=O)O)ccc21 (configuration not stated),-1.37% (inactive)
8,Cc1nc(C(=O)NCCCO)cc2c1[nH]c1ccccc12,-6.79% (inactive)
9,Cc1ccc(S(=O)(=O)N(CC(=O)NCc2ccncc2)Cc2ccc(F)cc2)cc1,3.98% (inactive)
10,NC(=S)N/N=C/c1c[nH]c2ccc(OCc3ccccc3)cc12,-7.88% (inactive)
11,COc1ccc2[nH]cc(/C=N/NS(=O)(=O)c3ccc(C)cc3)c2c1,15.2% (inactive)
12,CSc1cccc(NC(=O)CCCOc2ccc(Cl)cc2C)c1,-5.44% (inactive)
13,CCCNCc1cc(Br)ccc1OCC(=O)NCCc1ccccc1,-3.03% (inactive)
14,CCN(CC)CCNCc1cc(Br)ccc1OCC(=O)NCc1ccccc1,-28.2% (inactive)
15,CCOc1ccccc1CNC(=O)Cn1ccc2cc(S(=O)(=O)N3CCCC3)ccc21,3.38% (inactive)
16,Cc1c(C(=O)NC(Cc2ccccc2)c2nc3ccccc3[nH]2)cccc1[N+](=O)[O-] (configuration not stated),-6.76% (inactive)
17,O=Nc1c(O)n(Cc2ccccc2)c2ccccc12,-9.56% (inactive)
18,O=Nc1c(O)[nH]c2c(F)cccc12,-3.73% (inactive)
19,CCOC(=O)CC(c1ccc(N)cc1)n1c(C)ccc1C (configuration not stated),-3.47% (inactive)
20,COc1ccc(Cc2noc(CN3CCCC(C(=O)c4cccs4)C3)n2)cc1OC (configuration not stated),-18.4% (inactive)
